Outcome and Potency data for 20 compounds are collected here from PubChem BioAssay (NCATS).

Values joined by “and” are separate entries in the source; they are usually repeats but may differ in a detail not shown here. Equal values may be shown once. Inconclusive results are not listed. A structure can be active in one record and inactive in another. Active and inactive are the calls of the source. Unless noted, the call rests on the fitted dose curve; in most records, active means well fitted curve in the direction sought with a large enough effect; inconclusive means small, poorly fitted or top-dose-only effect, or another doubt; inactive means no such curve, though single readings can be large; an effect the other way counts as inactive or inconclusive.

Assay [1] in a line: Cellular Toxicity (caspase-3) HepG2 (AID 654).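 Further: cells exposed to compound for 16 hours before reading.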 In short, it runs like this:
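Caspase 3/7 activation in HepG2 is measured as rising luminescence after a 16 hr treatment at 37 °C. Values are scaled between DMSO basal and 100 uM tamoxifen, and AC50 is fitted with the Hill equation.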

Assay [2] in a line: Cellular Toxicity (caspase-3) Jurkat (AID 655).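 Further: cells exposed to compound for 16 h at 37 °C before reading.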 In short, it runs like this: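 Jurkat cells (5000/well) in complete medium exposed 16 h at 37 C; caspase-3/7 activity read by Caspase-Glo luminescence after 20 min at room temperature. Normalized to DMSO and 100 uM tamoxifen; AC50 from Hill fits.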
Assay [3] is described as follows: Cellular Toxicity (caspase-3) HUV-EC-C (AID 656). Put shortly:
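HUV-EC-C cells (1000/well) in complete medium, compound-treated 16 h at 37 °C; caspase-3/7 activity read by Caspase-Glo 3/7 luminescence. Normalized to DMSO (basal) and 100 uM tamoxifen (100%); AC50 from Hill-equation concentration-response fits.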

Assay [4] is described as follows: Cellular Toxicity (caspase-3) SHSY5Y (AID 657). Put shortly:
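SH-SY5Y human neuroblastoma cells, 1500/well, exposed to compound for 16 hours at 37 °C in complete medium. Caspase-3/7 activity read by Caspase-Glo luminescence after 1 hr at room temperature, normalized to DMSO and 10 uM staurosporine; AC50 from Hill fit.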

Assay [5] in a line: Cellular Toxicity (caspase-3) BJ (AID 658). In short, it runs like this: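 Plated BJ cells (1000/well) rested 5 hr, received compound for 16 hr at 37 °C, then Caspase-Glo 3/7 reagent for 1 hr at room temperature before luminescence reading.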
Assay [6] can be described thus: Cellular Toxicity (caspase-3) MRC-5 (AID 659). Put shortly: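 Apoptosis readout in MRC-5 cells: luciferase light generated after caspase 3/7 cleaves a peptide-aminoluciferin substrate, measured post 16 hr compound incubation at 37 °C.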
Assay [7] is described as follows: Cellular Toxicity (caspase-3) Mesangial (AID 660).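 Further: cells exposed to compound for 16 h before the caspase read.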 Put shortly:
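Seed cells derived from normal human renal glomeruli, incubate 5 h, add compounds across concentrations and incubate 16 h at 37 °C. Caspase 3/7 activation is then quantified by luciferase light, with AC50 derived by Hill modeling.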

A short description of assay [8]: Cellular Toxicity (caspase-3) SK-N-SH (AID 661). Put shortly: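 Cells were seeded and incubated 5 hr at 37 °C, dosed with compound over a concentration range for 16 hr, then given Caspase-Glo 3/7 reagent for 1 hr at room temperature before luminescence reading.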
Assay [9] in a line: Cellular Toxicity (caspase-3) H-4-II-E (AID 663).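 Further: cells exposed to compound for 16 hr before readout.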 In short, it runs like this: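 Caspase 3/7 activation measured in H-4-II-E cells in complete culture medium after 16 hr treatment at 37 °C, using luciferase-coupled substrate readout; AC50 values come from Hill-equation fits of normalized concentration-response data.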
The nature of assay [10]: Cellular Toxicity (caspase-3) Hek293 (AID 664).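 Further: cells exposed to compound for 16 h at 37 °C before readout.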 Further: potency means the concentration at half of the fitted maximal effect. The settings on record: HEK293 caspase-3 activation; caspase-3 activation: at 92.2 µM (top of the series), DMSO = 0%, 100 µM tamoxifen = 100%. In short, it runs like this: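 qHTS, HEK293 (human embryonic kidney), 16 h cpd exposure in complete medium. Caspase-3/7 activation = luminescence increase; normalized to DMSO/100 uM tamoxifen; Hill-fit AC50.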

Assay [11] in a line: Cellular Toxicity (caspase-3) N2a (AID 665).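 Further: compound exposure lasted 16 h at 37 °C before readout.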 Put shortly: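 Caspase-3/7 activation, measured as increased luminescence from aminoluciferin release, is quantified in mouse N2a cells exposed to compounds for 16 h. Values are normalized to DMSO and 10 uM staurosporine, with AC50 derived by Hill modelling.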
Assay [12] is described as follows: Cellular Toxicity (caspase-3) NIH 3T3 (AID 666).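 Further: caspase signal read after 16 h compound exposure.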 Put shortly:
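Cells were plated at 1000 per well and incubated 5 hr at 37°C, then compound was added for 16 hr. Caspase-Glo 3/7 reagent followed for 20 min at room temperature before luminescence was read.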

Assay [13] is described as follows: Cellular Toxicity (caspase-3) Renal Proximal Tubule (AID 667).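 Further: cells exposed to compound for 16 hours at 37 °C before detection.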 Put shortly: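 Freshly isolated primary rat kidney proximal tubule cells, 1000/well, treated 16 hr at 37 °C, then Caspase-Glo 3/7 luminescence after 1 hr. Normalized to DMSO and 10 uM staurosporine; AC50 from Hill fit.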
Assay [14] addresses Cytochrome P450 2D6 (Homo sapiens) (UniProt P10635). As to the kind of experiment: qHTS Assay for Inhibitors and Substrates of Cytochrome P450 2D6 (AID 891). Further: nearly all actives have a fitted effect of over 60% in size. Further: potency means the concentration at half of the fitted maximal effect. In short, it runs like this: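 Luminescent read-out of luciferin formed by 5 nM human CYP2D6 demethylating 30 uM Luciferin-ME EGE (Km level) over 60 min at room temperature after NADPH regeneration addition. Data normalized to full inhibition by 1.43 uM quinidine.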
For orientation: qHTS replaces the single test concentration by a dilution series.

In assay [15] the target is Cytochrome P450 3A4 (Homo sapiens) (UniProt P08684). In words: qHTS Assay for Inhibitors and Substrates of Cytochrome P450 3A4 (AID 884). Further: nearly all actives have a fitted effect of over 50% in size. Put shortly: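 Luminescent readout of luciferin produced by CYP3A4 (20 nM) dealkylation of Luciferin-PPXE, 25 uM (its KM). NADPH-driven reaction ran 60 min at RT after 10 min compound preincubation; data scaled to 57 uM ketoconazole as 100% inhibition.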

Assay [16] deals with 3',5'-cyclic-AMP phosphodiesterase 4B (Homo sapiens) (UniProt Q07343). In words: qHTS Assay for Inhibitors of PDE-IV (AID 607; active means well fitted activation curve with a large enough effect in the main read-out, with a control signal flat, not every such curve was filed as active). In short, it runs like this: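 Live HEK293 cells with a modified cyclic nucleotide-gated (CNG) channel report intracellular cAMP via membrane-potential dye fluorescence (ex 535/em 590 nm). Endogenous PDE-IV was targeted. Compounds were tested at up to 22.9 uM final; RO 20-1724 100 uM served as control.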

Assay [17] has as its target Guanine nucleotide-binding protein G(i) subunit alpha-1 (Homo sapiens) (UniProt P63096). In words: qHTS Assay for Inhibitors of RGS12 GoLoco Motif Activity (Green Fluorophore) (AID 879).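 Further: negative values mean loss of peptide binding seen as reduced polarization.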 In short, it runs like this: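 A drop in FITC polarization marked displacement of the FITC-tagged RGS12 GoLoco peptide (10 nM) from Gαi1 (50 nM). Compounds were incubated 10 min at room temperature in Tris pH 7.5 buffer containing 150 mM NaCl, 0.1 mM GDP and 0.05% NP40; unlabeled peptide titration served as control.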

Assay [18] in a line: qHTS Assay for Identification of Small Molecule Antagonists for NFkB Signaling Pathway (AID 895; active means well fitted inhibition curve with a large enough effect in the signal ratio, with a control signal flat, not every such curve was filed as active; the % refers to the signal ratio; further: potency means the concentration at half of the fitted maximal effect). Put shortly:
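NFkB-bla ME-180 cervical carcinoma cells with beta-lactamase reporter under NFkB response element; compounds added, then TNF alpha at 10 pM final (EC50), 5 h at 37 C. LiveBLAzer substrate 2 h, room temperature; emission 460/530 nm at 405 nm excitation.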

The target of assay [19] is Cytochrome P450 2C9 (Homo sapiens) (UniProt P11712). In words: qHTS Assay for Inhibitors and Substrates of Cytochrome P450 2C9 (AID 883). Further: nearly all actives have a fitted effect of over 60% in size. Further: potency means the concentration at half of the fitted maximal effect. In short, it runs like this:
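A luminogenic readout tracked human CYP2C9 (10nM) converting deoxyluciferin (100uM, at KM) in 25mM KPO4 during 60 min at 37C with regenerated NADPH. Values normalized to 57uM sulphaphenazole as complete inhibition.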

In assay [20] the target is Cytochrome P450 2C19 (Homo sapiens) (UniProt P33261). In words: qHTS Assay for Inhibitors and Substrates of Cytochrome P450 2C19 (AID 899). Further: nearly all actives have a fitted effect of over 60% in size. Further: potency means the concentration at half of the fitted maximal effect. Put shortly:
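NADPH-dependent conversion of Luciferin-H EGE (10uM, at KM) by 5nM enzyme in 50mM KPO4, 60 min at 37C following 10 min compound preincubation. Stopped with luciferin detection buffer; luminescence read after 20 min.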

3',5'-cyclic-AMP phosphodiesterase 4B (Homo sapiens), sequence (Q07343 whole entry, looked up): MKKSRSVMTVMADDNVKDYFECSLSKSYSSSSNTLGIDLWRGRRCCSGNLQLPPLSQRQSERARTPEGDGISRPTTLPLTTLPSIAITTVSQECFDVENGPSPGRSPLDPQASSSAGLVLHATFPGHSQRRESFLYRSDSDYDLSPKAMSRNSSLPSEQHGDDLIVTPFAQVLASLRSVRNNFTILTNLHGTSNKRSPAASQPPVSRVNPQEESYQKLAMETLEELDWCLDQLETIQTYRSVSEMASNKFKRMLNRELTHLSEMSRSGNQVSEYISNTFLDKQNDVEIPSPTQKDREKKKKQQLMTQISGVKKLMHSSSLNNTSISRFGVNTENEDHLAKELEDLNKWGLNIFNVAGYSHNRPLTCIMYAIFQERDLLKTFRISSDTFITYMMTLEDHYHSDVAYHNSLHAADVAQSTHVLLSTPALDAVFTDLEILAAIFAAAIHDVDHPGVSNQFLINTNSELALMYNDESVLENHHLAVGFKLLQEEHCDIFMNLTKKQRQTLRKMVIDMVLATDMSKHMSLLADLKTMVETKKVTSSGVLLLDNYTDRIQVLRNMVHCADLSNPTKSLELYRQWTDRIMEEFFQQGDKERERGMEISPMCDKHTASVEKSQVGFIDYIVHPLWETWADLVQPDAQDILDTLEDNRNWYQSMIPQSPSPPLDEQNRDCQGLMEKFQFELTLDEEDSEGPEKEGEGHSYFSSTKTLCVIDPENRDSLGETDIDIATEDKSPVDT
Cytochrome P450 2C9 (Homo sapiens), sequence (P11712 whole entry, looked up): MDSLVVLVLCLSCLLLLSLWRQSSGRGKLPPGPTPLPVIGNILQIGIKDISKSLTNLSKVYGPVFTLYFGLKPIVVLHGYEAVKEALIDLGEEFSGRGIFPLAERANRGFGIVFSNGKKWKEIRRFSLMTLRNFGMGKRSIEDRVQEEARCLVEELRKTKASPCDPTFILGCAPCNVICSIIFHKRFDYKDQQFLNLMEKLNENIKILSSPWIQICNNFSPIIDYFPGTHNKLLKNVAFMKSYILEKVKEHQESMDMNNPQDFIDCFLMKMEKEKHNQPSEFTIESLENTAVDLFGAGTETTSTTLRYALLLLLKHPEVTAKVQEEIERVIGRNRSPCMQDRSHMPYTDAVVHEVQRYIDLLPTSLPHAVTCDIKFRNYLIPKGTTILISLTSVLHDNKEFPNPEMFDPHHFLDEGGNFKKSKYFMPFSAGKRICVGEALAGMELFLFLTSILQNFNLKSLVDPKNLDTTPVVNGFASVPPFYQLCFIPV
Cytochrome P450 2D6 (Homo sapiens), sequence (P10635 whole entry, looked up): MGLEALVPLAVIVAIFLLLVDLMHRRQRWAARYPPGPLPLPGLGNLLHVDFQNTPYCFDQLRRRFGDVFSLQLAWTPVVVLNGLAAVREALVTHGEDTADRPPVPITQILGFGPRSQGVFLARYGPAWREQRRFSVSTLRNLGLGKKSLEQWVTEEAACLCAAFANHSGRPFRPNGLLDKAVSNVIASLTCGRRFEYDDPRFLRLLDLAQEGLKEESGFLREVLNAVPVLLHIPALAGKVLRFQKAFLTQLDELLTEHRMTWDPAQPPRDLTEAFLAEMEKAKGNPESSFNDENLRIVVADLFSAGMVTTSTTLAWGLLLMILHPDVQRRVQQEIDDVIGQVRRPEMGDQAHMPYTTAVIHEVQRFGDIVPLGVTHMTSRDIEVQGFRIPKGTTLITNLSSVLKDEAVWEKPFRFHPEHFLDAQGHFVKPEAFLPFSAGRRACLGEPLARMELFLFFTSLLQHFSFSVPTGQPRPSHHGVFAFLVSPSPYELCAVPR
Cytochrome P450 3A4 (Homo sapiens), sequence (P08684 whole entry, looked up): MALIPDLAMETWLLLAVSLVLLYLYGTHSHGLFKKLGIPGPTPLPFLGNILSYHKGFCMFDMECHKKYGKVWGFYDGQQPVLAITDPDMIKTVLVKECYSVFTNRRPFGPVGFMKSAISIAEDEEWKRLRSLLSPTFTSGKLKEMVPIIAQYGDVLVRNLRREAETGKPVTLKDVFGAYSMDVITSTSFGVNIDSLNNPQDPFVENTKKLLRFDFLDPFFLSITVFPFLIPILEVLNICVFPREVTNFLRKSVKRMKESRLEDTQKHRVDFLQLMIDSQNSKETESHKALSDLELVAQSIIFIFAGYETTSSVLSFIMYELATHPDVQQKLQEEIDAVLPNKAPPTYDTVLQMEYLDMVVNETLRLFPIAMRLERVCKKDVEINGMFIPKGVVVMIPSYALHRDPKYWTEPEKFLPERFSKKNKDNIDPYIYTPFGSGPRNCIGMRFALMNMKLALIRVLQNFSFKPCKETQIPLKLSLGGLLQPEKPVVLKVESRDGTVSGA
Guanine nucleotide-binding protein G(i) subunit alpha-1 (Homo sapiens), sequence (P63096 whole entry, looked up): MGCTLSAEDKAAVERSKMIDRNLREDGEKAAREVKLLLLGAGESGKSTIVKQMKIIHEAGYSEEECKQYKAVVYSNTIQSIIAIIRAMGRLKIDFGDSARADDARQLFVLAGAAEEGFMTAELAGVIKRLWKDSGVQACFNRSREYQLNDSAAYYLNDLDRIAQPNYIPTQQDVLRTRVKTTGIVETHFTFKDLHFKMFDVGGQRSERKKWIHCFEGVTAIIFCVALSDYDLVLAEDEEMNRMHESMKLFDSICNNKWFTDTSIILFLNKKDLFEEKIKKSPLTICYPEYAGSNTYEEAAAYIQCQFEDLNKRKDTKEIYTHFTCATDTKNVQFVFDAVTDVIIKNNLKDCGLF
Cytochrome P450 2C19 (Homo sapiens), sequence (P33261 whole entry, looked up): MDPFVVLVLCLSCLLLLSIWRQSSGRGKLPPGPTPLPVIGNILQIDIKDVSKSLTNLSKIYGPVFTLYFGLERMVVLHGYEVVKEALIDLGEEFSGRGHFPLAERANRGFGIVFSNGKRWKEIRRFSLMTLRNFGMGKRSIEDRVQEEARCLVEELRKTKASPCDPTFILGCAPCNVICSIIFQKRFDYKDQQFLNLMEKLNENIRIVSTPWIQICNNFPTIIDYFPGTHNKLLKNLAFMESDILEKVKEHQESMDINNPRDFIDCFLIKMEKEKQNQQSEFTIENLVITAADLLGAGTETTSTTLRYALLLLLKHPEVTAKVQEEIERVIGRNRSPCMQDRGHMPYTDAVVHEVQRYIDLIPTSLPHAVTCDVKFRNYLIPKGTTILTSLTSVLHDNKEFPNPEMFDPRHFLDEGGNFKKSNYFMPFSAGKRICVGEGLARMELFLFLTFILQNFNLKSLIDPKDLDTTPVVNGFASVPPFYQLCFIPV

`Nc1c2c(nc3ccccc13)CCCC2`: the compound was classed as inactive in assay [1], in [3], in assay [4], in assay [5], in assay [6] and in assay [7]. Besides, the compound was classed as inactive in [9], in assay [11], in assay [12] and in assay [13]. Besides, the Potency entry in assay [2], in [8] and in [10] was “inactive” in each case. For the same compound, the Potency in assay [14] is 5.01 µM (active).
On to `CC12CC3CC(C)(C1)CC(N)(C3)C2`, for which, in assay [15], the call was inactive.
As for `O=C1c2c(O)ccc(O)c2C(=O)c2c(NCCNCCO)ccc(NCCNCCO)c21`, the Potency result in assay [16] and in assay [17] was “inactive” throughout. Further, in assay [18], the Potency is 2 µM (active).
Take `CC(C)NCC(O)c1ccc(O)c(O)c1` (stereo not given): the call in assay [1], in [3], in [4], in assay [5], in assay [6] and in assay [7] was inactive. The outcome in assay [9], in assay [11], in assay [12] and in [13] was inactive. Moreover, the Potency entry in assay [2], in assay [8] and in assay [10] was “inactive” in each case.
For `CC(COc1ccccc1)N(CCCl)Cc1ccccc1` (stereo not given), the call in assay [3], in assay [4], in [6], in [7], in assay [9] and in assay [12] was inactive. Also, in [10], the Potency was 31.6 µM (active).
With `O=c1c(O)c(-c2ccc(O)c(O)c2)oc2cc(O)cc(O)c12`, the Potency entry in [16] and in assay [14] was “inactive” each time.
`COc1ccc(C2CNC(=O)C2)cc1OC1CCCC1` (stereo not given): the Potency result in assay [17] and in [18] was “inactive” each time.
In the case of `Cc1cn([C@H]2C=C[C@@H](CO)O2)c(=O)[nH]c1=O`, the outcome in assay [1], in assay [3], in [4], in [5], in assay [6] and in assay [7] was inactive. The call in [9], in assay [11], in [12], in [13] and in [15] was inactive. For the same compound, the Potency result in assay [2], in assay [8] and in [10] was “inactive” in each case.
`Clc1ccccc1C(c1ccccc1)(c1ccccc1)n1ccnc1`: the Potency result in [16] is “inactive”. For the same compound, the Potency in assay [19] is 1 µM (active) and 316 nM (active); in assay [14], 10 µM (active); in assay [20] it was 10 µM (active).
`Nc1ccn([C@H]2CC[C@@H](CO)O2)c(=O)n1`: the call in assay [1], in assay [3], in assay [4], in [5], in assay [6] and in assay [7] was inactive. For the same compound, the result in [9], in assay [11], in [12], in assay [13] and in assay [15] was inactive. The Potency entry in [2], in assay [8] and in assay [10] was “inactive” in each case.
With `CC(=O)OCC(CCn1cnc2cnc(N)nc21)COC(C)=O`, the outcome in assay [15] was inactive.
On to `OCCN(CCO)c1nc(N2CCCCC2)c2nc(N(CCO)CCO)nc(N3CCCCC3)c2n1`, for which, in [16], the Potency result is “inactive”. In [14], the Potency is 12.6 µM (active) and 10 µM (active); the call was inactive.
Take `COc1ccc(CCN(C)CCCC(C#N)(c2ccc(OC)c(OC)c2)C(C)C)cc1OC` (stereo not given): the call in [1], in assay [3], in assay [4], in assay [5], in assay [6] and in assay [7] was inactive. Also, the compound was called inactive in assay [9], in assay [11], in [12] and in assay [13]. Besides, the Potency entry in assay [2], in [8] and in assay [10] was “inactive” throughout.
Turning to `NC(=O)OCC(COC(N)=O)c1ccccc1`, the Potency result in assay [16], in [19], in assay [18] and in assay [20] was “inactive” each time. Besides, the Potency result in [14] is “inactive and 794 nM (active)”.
Take `Nc1nnc(-c2cccc(Cl)c2Cl)c(N)n1`: the Potency result in [17] and in assay [18] was “inactive” in each case. Besides, the Potency entry in assay [14] is “inactive and 6.31 µM (active)”.
`CCOC(=O)C(C)(C)Oc1ccc(Cl)cc1`: the Potency result in [16] and in assay [18] was “inactive” each time.
As for `CCN1CCCC1CNC(=O)c1cc(S(=O)(=O)CC)c(N)cc1OC` (stereo not given), the compound was called inactive in [15].
In the case of `CS(=O)(=O)Nc1ccc([N+](=O)[O-])cc1Oc1ccccc1`, the Potency entry in assay [16], in assay [14], in assay [18] and in assay [20] was “inactive” throughout. In assay [19], the Potency is 10 µM (active) and 3.16 µM (active).
For `CN1CCN(CCCN2c3ccccc3Sc3ccc(Cl)cc32)CC1`, the Potency entry in assay [16] was “inactive”. In addition, the Potency in [14] was 398 nM (active) and 794 nM (active).
Turning to `CCC1(C)CC(=O)NC1=O` (stereo not given), in assay [15], the outcome was inactive.
